# Screens deposited in PubChem BioAssay by several laboratories.
# CSC inhib = blocks cancer stem cells | cancer stem cell-like cells viability, luminescence | inhibition, % at 7.5 µM | 300,000 compounds, 1.1% hits; in the data active = inhibition above about 75%; tested in HMLE shEcad cells
# Gli-Sufu block = blocks Gli-Sufu signaling in a luciferase reporter; Sufu-KO-LIGHT fibroblasts, Gli luciferase reporter luminescence; inhibition, % at 5 µM; 340,000 compounds, 0.74% hits; AID 588413;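 active = inhibition above about 55%, limit read from the data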;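 note: 0% = DMSO-treated cells and 100% = wells with medium but no cells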
# MPTP block = permeability transition pore inhibition. isolated mouse mitochondria, Ca2+ swelling absorbance, 30 min. inhibition, % at 10 µM. 360,000 compounds, 1.4% hits;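 active = inhibition of 50% or more, scaled per plate between neutral and stimulator controls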;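 note: 0% = DMSO wells given calcium and 100% = 1 mM EGTA wells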
# Beta apoptosis = blocks beta cell apoptosis. AID 435005. protection from apoptosis, % (concentration not given with the values). 300,000 compounds, 0.8% hits. INS-1E cytokine-induced death, ATP luminescence, 48 h; percent of positive-control rescue, neutral wells zero;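 active = Every replicate reaches about 75%, or at least half do and their mean reaches it too, limit read from the data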;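 note: 0% = cytokine-treated negative control wells and 100% = positive control rescue; higher means more ATP so stronger rescue from cytokine killing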
# Mdm2 MdmX PPI = inhibitors of human Mdm2/MdmX interaction; O15151+Q00987; SaOS-2 split-luciferase Mdm2/MdmX complementation, luminescence; inhibition, % at 8 µM; 330,000 compounds, 3% hits;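 active = inhibition of at least 50% at 8 µM in the primary screen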
# Target sequence (O15151 whole entry, looked up): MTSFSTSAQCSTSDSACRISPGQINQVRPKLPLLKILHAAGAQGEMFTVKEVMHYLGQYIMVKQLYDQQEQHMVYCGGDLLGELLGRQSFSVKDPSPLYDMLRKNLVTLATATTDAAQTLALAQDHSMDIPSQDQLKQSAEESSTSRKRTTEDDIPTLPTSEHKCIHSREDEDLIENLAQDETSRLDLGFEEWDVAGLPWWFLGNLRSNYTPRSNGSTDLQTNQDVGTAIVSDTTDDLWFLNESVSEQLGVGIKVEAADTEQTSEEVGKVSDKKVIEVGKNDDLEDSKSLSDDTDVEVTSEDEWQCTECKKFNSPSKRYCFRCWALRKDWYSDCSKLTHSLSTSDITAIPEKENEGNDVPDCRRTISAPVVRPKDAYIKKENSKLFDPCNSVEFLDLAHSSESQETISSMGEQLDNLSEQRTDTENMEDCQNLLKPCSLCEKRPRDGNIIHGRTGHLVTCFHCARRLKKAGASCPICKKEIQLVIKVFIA
# Target sequence (Q00987 whole entry, looked up): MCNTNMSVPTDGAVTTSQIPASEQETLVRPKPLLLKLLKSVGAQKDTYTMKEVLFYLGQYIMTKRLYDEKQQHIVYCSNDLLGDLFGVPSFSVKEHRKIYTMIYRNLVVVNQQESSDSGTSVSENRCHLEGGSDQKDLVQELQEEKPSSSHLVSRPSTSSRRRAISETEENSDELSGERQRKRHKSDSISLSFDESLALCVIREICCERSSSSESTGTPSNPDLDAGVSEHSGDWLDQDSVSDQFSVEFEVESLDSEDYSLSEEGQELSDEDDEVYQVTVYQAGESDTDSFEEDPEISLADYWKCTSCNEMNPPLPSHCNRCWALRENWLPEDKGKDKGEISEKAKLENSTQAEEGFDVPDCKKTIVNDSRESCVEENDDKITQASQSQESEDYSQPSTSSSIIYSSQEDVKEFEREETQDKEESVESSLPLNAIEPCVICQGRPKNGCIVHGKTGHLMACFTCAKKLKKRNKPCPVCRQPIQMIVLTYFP
# NR3A LBD binder = modulates the human NR3A ligand-binding domain. 340,000 compounds, 2.5% hits. NR3A LBD differential scanning fluorimetry, Tm shift; 0% = protein alone, 100% = glycine-bound protein. Tm shift relative to glycine control, % at 25 µM. AID 1259313;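 active = melting temperature shift of at least 10% of the positive control shift, at one fixed dose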
# Numbers without * were called inactive; x = no result given. Only some compounds are listed: those with a hit (about 6.6% of all), similar ones and a draw of the others.
SMILES,CSC inhib,Gli-Sufu block,MPTP block,Beta apoptosis,Mdm2 MdmX PPI,NR3A LBD binder
CC(=O)c1ccc(NC(=O)c2ccc([N+](=O)[O-])o2)cc1,80*,18,-1,-8,12,-1
CC(C)CCNC(=O)c1cccc(S(=O)(=O)N2CCc3ccccc32)c1,11,4,-1,-1,-8,-12
COc1c2c(cc(O)c1C(C)=O)OC(C)(C)C=C2,x,-7,1,x,x,0
Cc1cccc2c1NC(=O)/C2=C\C(=O)c1cccs1,83*,-23,-4,6,33,3
Cc1cc(Cl)ccc1Oc1ncnc2onc(C)c12,0,-2,0,-7,11,2
CCCC(=O)Nc1ccc(Nc2ccccc2)cc1,-10,-8,0,-2,-22,10*
COc1ccc(S(=O)(=O)Nc2ccccc2C(=O)NC2CC2)cc1NC(C)=O,-6,-4,0,-3,4,2
CCCOc1ccc(-c2nc(N3CCN(CC)CC3)c3ccccc3n2)cc1,88*,4,-1,7,36,1
COc1ccc(C(CC(=O)N2CCCC(C)C2)c2c(OC)cc(OC)c3c(-c4ccccc4)cc(=O)oc23)cc1 (stereo unspecified),6,23,2,1,15,16*
Cc1ccc(C)c(S(=O)(=O)C(C#N)c2nc3ccccc3nc2N2CCCC2)c1 (stereo unspecified),14,8,-2,1,14,-1
Cc1cccc(NC(=S)/N=C(\N)Nc2nc(C)c3cc(C)ccc3n2)c1,41,-1,4,-13,27,20*
CC(=O)Oc1ccc(C2=NN(c3ccccc3)C(c3ccccc3)C2)cc1 (stereo unspecified),108*,10,1,1,21,3
Cc1ccccc1OCCC(=O)OCC(=O)N1CCN(S(=O)(=O)c2ccc(Cl)cc2)CC1,6,-1,-2,-6,13,11*
O=C(NCCS(=O)(=O)N1CCN(c2ccccc2F)CC1)c1ccc2c(c1)OCO2,-11,-7,1,x,0,31*
CC1CCc2c(sc3nc(CN4CCOCC4)nc(Sc4ccccc4)c23)C1 (stereo unspecified),84*,17,-1,-10,5,-1
COc1ccccc1Nc1nc(-c2ccc3c(c2)NC(=O)CO3)cs1,66,x,6,43,20,32*
COc1ccc(-c2cccc(NC(=O)c3ccco3)c2)nn1,x,-2,0,3,0,43*
CNC(=S)NNC(=O)COc1ccccc1C,-3,-36,0,-5,-13,-4
Cc1ccc(S(=O)(=O)NC(=O)C2(C)CCN2C(=O)C2(c3ccc(Cl)cc3)CCC2)nc1 (stereo unspecified),x,x,0,x,x,x
COc1ccccc1/C=N\NC(=O)c1c(C)nc2ccc(Cl)cn12,-8,-2,1,-5,14,1
COCCNC(=O)C1(C)CCN(Cc2csc(-c3ccc(Cl)cc3)n2)C1 (stereo unspecified),x,x,1,x,x,x
CC(=O)Nc1ccc(S(=O)(=O)N2CCC(c3nc4ccccc4[nH]3)CC2)cc1,x,5,-2,x,-20,-2
CCN(C[C@H]1N[C@@](Cc2ccccc2)(C(=O)OC)[C@H]2C(=O)N(Cc3ccccc3)C(=O)[C@@H]12)C(=O)C1CCCCC1,x,3,0,x,26,-1
Cc1ccc(OCC(=O)N(Cc2ccc(N(C)C)cc2)C2CCS(=O)(=O)C2)cc1 (stereo unspecified),3,-20,-4,0,-13,17*
Oc1ccc(NC(=S)N=Nc2c(O)[nH]c3ccccc23)cc1,12,-47,0,3,36,-9
SMILES,CSC inhib,Gli-Sufu block,MPTP block,Beta apoptosis,Mdm2 MdmX PPI,NR3A LBD binder
COc1ccc(OC)c(NC(=O)CSc2nnc(C3CCCCC3)n2N)c1,-11,-7,1,x,13,14*
O=C1C2C3C=CC(C3)C2S(=O)(=O)C2C3C=CC(C3)C12 (stereo unspecified),x,x,0,x,x,x
Cc1ccc(NC2=Nc3ccccc3N3C2=Nc2c(c(C)nn2-c2ccccc2)C3c2ccc(O)c(O)c2)cc1 (stereo unspecified),x,5,2,x,x,15*
O=C(COC(=O)CCC(=O)c1cccs1)Nc1ccc(F)c(F)c1F,3,1,0,0,-5,-1
Cc1cccc(NC(=S)/N=C(\N)Nc2nc(C)c3ccccc3n2)c1,15,-6,33,0,20,1
Cc1ccc(S(=O)(=O)N2CCC(C(=O)Nc3ccc(C(C)C)cc3)CC2)cc1,75*,-1,2,10,14,2
COc1ccccc1NS(=O)(=O)c1ccc(NC(=O)N2CCCCC2)cc1,1,2,0,-4,10,13*
C/C(=N\NC(=O)c1ccc(C)cc1C)c1ccc2c(c1)Nc1ccccc1S2,48,-2,3,5,24,12*
Cc1ccc(C)c(NC(=O)CSc2nc(N)c(NC(=O)c3cccs3)c(=O)[nH]2)c1,x,2,-1,x,x,-1
COc1cccc(N2CCN(C(=O)CN3C(=O)NC(C)(c4ccc5ccccc5c4)C3=O)CC2)c1 (stereo unspecified),-15,3,-2,13,17,19*
Cc1ccc2nc(NC(=O)CCNS(=O)(=O)c3ccc(Br)s3)sc2c1,21,-16,3,-1,37,11*
O=C(NCc1ccncc1)c1ccc(Cl)c(S(=O)(=O)N2CCOCC2)c1,-6,9,4,-2,-2,321*
CC(C)(C)NS(=O)(=O)c1ccc(NC(=O)CS(=O)(=O)Cc2ccccc2)cc1,-8,-7,-1,-2,7,2
CCCCNC(=S)N(C)/N=C/c1c(C)[nH]c2ccccc12,-10,31,6,1,5,12*
O=C(COc1cccc2ccccc12)N1c2ccccc2CCc2ccccc21,32,13,1,0,40,0
CC(C)Oc1ccc(/C=N/NC(=O)c2nnn(-c3nonc3N)c2CN(C)c2ccccc2)cc1,28,-6,-2,11,-20,11*
Cc1ccc(C(=O)O/N=C(\N)c2cccc([N+](=O)[O-])c2)cc1,-18,-62,0,-11,10,13*
CCOc1ccc(NC(=O)c2cc3cc4ccc(OC)cc4nc3o2)cc1,0,-1,1,2,42,13*
O=C(Nc1ccc(Nc2ccncc2)cc1)c1ccc(Nc2ccnc3ccc([N+](=O)[O-])cc23)cc1[N+](=O)[O-],27,1,0,81*,x,3
COCC1=C(C(=O)OC)C(c2ccco2)n2ncnc2N1 (stereo unspecified),-1,8,2,-1,8,-4
CCNS(=O)(=O)c1ccc(NC(=O)Nc2cc(C)ccc2OC)cc1,17,-4,2,3,31,20*
CCCc1ccc(C(=O)NNc2cccc(C)c2)cc1,77*,-9,2,7,-9,0
O=C(Nc1cccc(-c2ccc(N3CCCCC3)nn2)c1)c1ccc(Br)o1,x,-47,-3,18,-39,-8
Cc1ccc(S(=O)(=O)CCC(=O)Nc2ccc(S(=O)(=O)N(C)C)cc2)cc1,x,x,x,-2,7,x
CCOc1ccc(/C=N/NC(=O)Cc2csc(Nc3cccc(C(F)(F)F)c3)n2)c(OCC)c1,2,-7,2,-1,-6,10*
O=C(c1ccc([N+](=O)[O-])cc1)N1CCN(C(=O)C2CCCCC2)CC1,-5,-2,0,-2,15,-1
CC(C)C[C@@H](CN1CCC[C@@H]1CN1C(=S)NC[C@@H]1Cc1ccc(O)cc1)N1C[C@H](Cc2ccc(O)cc2)N(CCc2ccccc2)C1=S,x,x,3,x,x,x
